Only some compounds are listed: those with a hit (about 21% of all), similar ones and a draw of the others.
Pf growth 96h: Primary qHTS for delayed death inhibitors of the malarial parasite plastid, 96 hour incubation. P. falciparum luciferase reporter growth, 96 h. Potency, µM (series often up to 28.7 µM), without a hit: at the top dose activity change, negative = inhibition, actives largely listed as inhibitors. 6.9% of 320,000 active; further: potency means the concentration at half of the fitted maximal effect; on the % scale 0 is the no-effect control and ±100 the full control effect
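Cell-based qHTS: luciferase-tagged P. falciparum in erythrocytes (2% hematocrit, 0.05% parasitemia final) incubated with compounds for 96 hours, 37 C, 5% CO2; luciferase detection reagent then added and luminescence measured.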
SARS PLpro yeast: qHTS of Yeast-based Assay for SARS-CoV PLP; Potency, µM (top dose mostly 32.9 µM), for the others: at the top dose activity, positive = growth rescue, actives largely listed as activators; S. cerevisiae expressing SARS-CoV PLpro, growth rescue; 0.19% of 330,000 active; AID 485353, 2010; calls by dose curve; further: potency means the concentration at half of the fitted maximal effect; 0% is about no effect; nearly all actives have a fitted effect of over 55% in size
Shiga toxin inh: A qHTS for Small Molecule Inhibitors of Shiga Toxin; Vero cells, Shiga toxin protein synthesis inhibition reporter; inhibition, % at 38.7 µM; 9.2% of 290,000 active; in the data active means inhibition mostly above about 28%, no sharp cut-off; inactive means mostly below about 43%; further: 0% is about no effect
Pf growth 48h: Primary qHTS for delayed death inhibitors of the malarial parasite plastid, 48 hour incubation; Potency, µM (titrated, usually from 28.7 µM), for the others: at the top dose activity change, negative = inhibition, most hits filed as inhibitors; P. falciparum luciferase growth in erythrocytes, 48 h; 5.9% of 310,000 active; further: potency means the concentration at half of the fitted maximal effect; on the % scale 0 is the no-effect control and ±100 the full control effect
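Parasite viability was followed by luminescence of a genomically integrated firefly luciferase. Cultures held 0.1% parasitemia at 2% hematocrit (final), incubated under 5% CO2 at 37 C.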
NS1 function inh: qHTS Assay for Inhibitors of Influenza NS1 Protein Function; Potency, µM (top dose mostly 46.1 µM), without a hit: at the highest dose activity, positive = more growth; 0.4% of 270,000 active; calls by dose curve; further: potency means the concentration at half of the fitted maximal effect; actives are rising curves; nearly all actives have a fitted effect of over 50% in size
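OD600 was taken as the measure of yeast growth restored by compound in an NS1-expressing S. cerevisiae strain. Cells had been washed out of glucose medium and diluted 1:100 into galactose -URA medium, pH 6.0.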
CHX counter: Cycloheximide Counterscreen for Small Molecule Inhibitors of Shiga Toxin; 12% of 300,000 active; max response, %; cell reporter, cycloheximide protein synthesis inhibition counterscreen; in the data active means max response mostly above about 13%, no sharp cut-off; inactive means mostly below about 14%; further: read at 38.3 µM for the half of the compounds with a filed dose; 0% is about no effect
Active calls of the source: *; ? = inconclusive; . = no result shown; ! = repeats disagree; [ ] = dose if it differs, or a comment. Unless noted, the call rests on the fitted dose curve; in most records, active means well fitted inhibition curve with a large enough effect; inconclusive means small, poorly fitted or top-dose-only effect, or another doubt; inactive means no such curve, though single readings can be large or run the other way.

SMILES | Pf growth 96h | SARS PLpro yeast | Shiga toxin inh | Pf growth 48h | NS1 function inh | CHX counter
CC(C)(C)NC(=O)C(=O)NNC(=O)COc1ccc(Br)cc1 | 19.6% | 2.8% | 1.7 | 6.3% | 2.8% | 1.4
Cc1c(C(=O)Oc2cccc3cccnc23)cccc1[N+](=O)[O-] | ? | -3.5% | 171.2* | ? | . | 41.0*
CCOc1ncccc1C(=O)OCC(=O)NCc1ccccc1 | . | 1.3% | . | . | . | .
Cc1nc(Nc2ccncc2)c2oc3ccccc3c2n1 | -1.7%[5.75 µM] | 0.5% | -20.0 | . | -2.5% | -3.7
Cc1cc(C)n(-c2nnc(C)n2/N=C/c2cc(Br)ccc2OCc2ccccc2)n1 | 6.7% | -5.3% | 37.9 | 4.65µM* | -45.9% | 20.2*
Clc1ccc(CN(Cc2ccccc2)C(c2cccs2)c2nnnn2C2CCCC2)cc1 (stereo not given) | ? | . | 10.8 | 11.7µM* | -16.9% | -0.6
Cc1cccc2c(N=Nc3ccc(S(=O)(=O)Nc4cccc(Cl)c4)cc3[N+](=O)[O-])c(O)[nH]c12 | ? | -2.2% | 12.7 | 6.57µM* | 1.6% | 6.5
COc1ccc(N2C(=O)C3[C@@H](C2=O)C2(Cl)C(Cl)=C(Cl)C3(Cl)C2(OC)OC)cc1 (stereo not given in full) | 6.8% | 13.1% | -7.5 | 4.7% | 3.4% | -0.4
Cc1cccc(N2CCN(C(=O)c3cc(C)oc3C)CC2C)c1 (stereo not given) | -28.7% | 19.0% | -2.4 | -20.7% | -16.8% | 1.6
COc1nc(Nc2ccc3c(c2)OCO3)nc(OC)n1 | -11.8% | -25.4% | 51.0* | . | -36.7% | 17.1
O=C(Nc1cccc(NC(=O)c2ccco2)c1)c1ccccc1 | -15.3% | -3.8% | -8.8 | 21.6% | -4.5% | 12.8
O/N=C/c1ccnc(SCc2ccccc2)n1 | 285.7% | -1.2% | 64.3* | 356.2% | -9.6% | 31.3*
COCCN1C(=O)c2ccccc2C(C(=O)NCc2ccco2)C1c1c[nH]c2ccccc12 (stereo not given) | -0.3% | -1.6% | -1.5 | ? | -10.9% | -3.1
COc1ccc(-c2cc(C(=O)NCC3CCCO3)c3ccccc3n2)cc1 (stereo not given) | 19.4% | -7.6% | 29.0 | 49.5% | . | 15.8
COc1ccc(/C=C2\OC(=S)N(C)C2=O)cc1 | ? | -66.0% | 23.3 | 7.8% | -20.1% | 10.8*
CCOC(=O)Cc1csc(NC(=O)c2ccc(Br)cc2)n1 | 14.1% | -11.6% | 40.2 | 21.2% | -12.0% | 8.3
Cc1[nH]c2ccc3ccccc3c2c(=O)c1C/C=C/Cl | 14.7µM* | -12.5% | 3.7 | -36.2% | -12.5% | 9.1
Cc1cccc(C)c1OCc1cc(C(=O)N(C)Cc2cc(C3CC3)n[nH]2)no1 | 5.0% | -3.6% | 50.2* | ? | -26.2% | 32.1*
CC(=O)Nc1ccc2c(c1)ncn2-c1ccc(C)cc1 | 2.3% | 0.0% | 98.6* | ? | -3.3% | 42.1*
N#C/C(=C\c1ccc(O)c([N+](=O)[O-])c1)c1nc2ccccc2s1 | ? | -4.3% | 62.1 | -15.5% | . | 24.9
CCC1CCCCN1CCCNC(=O)CSc1nc2nc(C)c(Cc3ccc(C)cc3)c(C)n2n1 (stereo not given) | 30.3% | -2.7% | -11.2 | ? | 10.6% | -5.1
COc1ccccc1CNc1nc(C)c(C(C)=O)s1 | 2.6% | 1.4% | 61.3* | 3.8% | 13.2% | 43.4*
Cc1cc(C)cc(NC(=O)c2ccc3nc[nH]c3c2)c1 | ? | 9.1% | 63.5* | ? | 7.1% | 10.6
CCCOc1nc2c(c(=O)n(C)c(=O)n2C)n1C | -10.1% | -1.4% | -8.8 | 26.4% | -1.6% | -1.1
CC(=O)c1ccc(S(=O)(=O)NCCc2csc(-c3cccnc3)n2)cc1 | ? | -9.1% | 11.4 | ? | 0.2% | -1.7
SMILES | Pf growth 96h | SARS PLpro yeast | Shiga toxin inh | Pf growth 48h | NS1 function inh | CHX counter
COc1ccc(-c2cc3nc[nH]c(=O)c3s2)cc1 | . | 5.7% | 67.4 | 129.8% | 15.3% | 35.2*
CCOC(=O)C1=C(c2ccccc2)NC(SCC(=O)NC2CCCCC2)=C(C#N)C1c1ccco1 (stereo not given) | 16.0% | 0.0% | -27.5 | 11.7µM* | 13.6% | -2.3
O=C(/C=C/c1ccc(O)cc1)c1ccc(O)cc1O | ? | -14.0% | 33.9 | ? | -41.3% | 29.2*
Cc1ccc(CNC(=O)c2ccc(Br)o2)cc1 | 16.8% | -24.6% | 74.9 | 40.2% | -67.2% | 19.5*
C=CCn1sc(=N)c(C#N)c1N | 8.8% | 6.1% | -4.6 | 11.0% | -0.2% | -2.5
CC[C@@H]1[C@@H]2Cc3ccc(O)cc3[C@@]1(CC)CCN2C | . | . | . | . | -5.3% | .
CN(C(=O)COC(=O)c1ccc2c(c1)OCO2)c1c(N)n(Cc2ccccc2)c(=O)[nH]c1=O | -1.0% | 1.9% | . | -4.9% | . | .
CCOC(=O)[C@H]1[C@H]2COc3ccccc3[C@@H]2N2C(=O)c3cc(Cl)ccc3NC(=O)[C@@]12C | 11.7µM* | -2.0% | . | 10.4µM* | . | .
CC1CC(C)(C)NC(=S)N1CC(=O)NCc1ccc(F)cc1 (stereo not given) | -14.6% | 3.0% | -19.4 | -2.9% | . | 9.9
CN(CC(=O)N1CCCCCC1)S(=O)(=O)c1ccc(F)cc1 | 12.0% | -1.2% | 104.7* | 60.0% | -0.7% | 39.0*
O=C(Nc1ncn[nH]1)c1ccc(S(=O)(=O)N2CCOCC2)cc1 | 19.0% | 0.7% | -9.2 | 8.9% | 3.4% | 0.9
COc1ccccc1N(C)S(=O)(=O)c1ccc(Cl)c(C(=O)OCc2c(C)noc2C)c1 | ? | 0.0% | -8.0 | ? | . | 6.0
CN(C(=O)c1ccc(NC(=O)Cc2ccc(NC(=O)C3CCN(C(=O)C4CC4)CC3)cc2)cc1)C1CC1 | 0.3% | -4.6% | . | ? | . | .
Cc1ccc(C(=O)N/C(=C\c2ccc(-c3ccccc3[N+](=O)[O-])o2)C(=O)NCCN(C)C)cc1 | ? | -6.2% | 18.2 | 1.47µM* | -13.5% | 12.5*
[O-][n+]1c2c(nn1-c1ccccc1)/C(=N/O)CCC2 | ? | -0.7% | -4.4 | 10.0% | 5.1% | 2.3
CC(=O)Nc1ccc(S(=O)(=O)NCCc2csc(-c3cccnc3)n2)cc1 | 8.28µM* | -2.4% | -7.4 | -9.4% | 7.8% | 8.2
COc1cc(OC)c2c(-c3ccccc3)cc(=O)oc2c1C(CCN1CCN(c2ccccc2)CC1)c1ccc(N(C)C)cc1 (stereo not given) | 4.15µM* | -2.6% | -2.5 | 5.22µM* | -2.0% | -2.6
CCOc1ccccc1NC(=O)CSc1nnc(-c2ccccc2Cl)n1Cc1ccco1 | 2.0% | -2.5% | -17.1 | ? | -2.8% | 4.6
COc1ccc(C2=NNC(c3cccs3)=Nc3ccc(OC)cc32)cc1 | -17.2% | -31.5% | 70.4* | ? | ? | 30.9*
CCN(CC)CCC(O)(c1ccccc1)C1CCCCC1 (stereo not given) | 9.6% | 1.5% | . | ? | 8.2% | -4.0
CC(C)Cn1nc(C(=O)Nc2nnc(C3CC3)s2)c2ccccc2c1=O | ? | 1.1% | . | ? | . | .
Cc1ccc(C(=O)O[C@H](C(=O)O)[C@H](OC(=O)c2ccc(C)cc2)C(=O)O)cc1 | 31.3% | -1.2% | -8.9 | -2.0%[0.00184 µM] | 4.0% | -4.3
